Assay results reported in PubChem BioAssay (EPA / NIEHS).
Where a structure was tested more than once in an assay, its records may differ in their call. Activity calls are given as the source filed them. How the source made its calls: active means hit-call score of the fitted dose curve at least 0.9, where 1 is the maximum; inactive means score below 0.9.

Assay: ATG_RORE_CIS: Attagene CIS-FACTORIAL HepG2 Assay for human RAR-related Orphan Receptor Element (RORE) (AID 2282959)
Conditions: HepG2 Attagene cis-factorial RORE reporter, mRNA; actives raise or lower the signal
Experimental: ATG_CIS is a cell-based, multiplexed-readout assay that uses HepG2, a human liver cell line, with measurements taken at 24 hours after chemical dosing in a 24-well plate.ATG_RORE_CIS is one of 52 assay component(s) measured or calculated from the ATG_CIS assay. It is designed to make measurements of mRNA induction, a form of inducible reporter, as detected with fluorescence intensity signals by Reverse transcription polymerase chain reaction (RT-PCR) and Capillary electrophoresis technology.Data from the assay component ATG_RORE_CIS was analyzed into 1 assay endpoint. This assay endpoint, ATG_RORE_CIS, was analyzed with bidirectional fitting relative to DMSO as the negative control and baseline of activity. Using a type of inducible reporter, measures of mRNA for gain or loss-of-signal activity can be used to understand the reporter gene at the transcription factor-level as they relate to the gene RORA and RORB and RORC. Furthermore, this assay endpoint can be referred to as a primary readout, because this assay has produced multiple assay endpoints where this one serves a reporter gene function. To generalize the intended target to other relatable targets, this assay endpoint is annotated to the nuclear receptor intended target family, where the subfamily is orphan.
Human liver HepG2 cells are transiently transfected with multiple reporter transcription units (MRTUs) in 6-well plates using FuGene 6 reagent (Roche; 3 ml FuGene/1 mg DNA). The MRTU constructs are regulated by a cis-regulating element (promoter). […] A major difference between the CIS and TRANS system is that in CIS activities of endogenous TFs are measured, whereas the TRANS assay evaluates changes in activities of exogenous, chimeric NR-Gal4 proteins. […] At the end of 24 hour incubation, total RNA was isolated using TriZol reagent (Invitrogen). The isolated RNA is then reverse-transcribed using oligo(dT) primer and Mo-MLV reverse transcriptase (Invitrogen) with DNAse I (Ambion) treatment for 30 min. The one-tenth of the produced cDNA was amplified by PCR using Taq DNA polymerase (Invitrogen) and two reporter sequence-specific primers. The PCR products were fluorescently labeled by primer extension with 6-arboxyfluorescein (6-FAM) 5'-labeled reporter sequence-specific primer (2 min at 95 C, 20 s at 68 C and 10 min at 72 C) and these products were digested with 5U of HpaI (New England Biolabs) for 2h at 37 C. The fragments were purified using Qiaquick PCR columns (Qiagen), analyzed on an ABI 3130xL genetic analyzer (Applied Biosystems) with peak positions identified by using a set of X-rhodamine (ROX)-labeled MapMarker1000 molecular weight standards (BioVentures). The raw capillary electrophoresis data was processed using Attagraph software (Attagene).

outcome, inactive:
O=C(CC(=O)C(F)(F)C(F)(F)C(F)(F)F)c1cccs1
c1ccc(CNc2ncnc3c2ncn3C2CCCCO2)cc1 (stereo not given)
CC(C)(O)C(=O)c1ccccc1
CC1CNCC(C)O1 (stereo not given)
O=C(C=C(O)C(F)(F)F)C(F)(F)F
CC(C)[C@@H]1CC[C@@H](C)C[C@H]1O
Cc1ccc(C(=O)c2ccccc2)cc1
NNc1nc(-c2ccc([N+](=O)[O-])cc2)cs1
C=CC(=O)OCCC(F)(F)C(F)(F)C(F)(F)C(F)(F)C(F)(F)C(F)(F)F
c1ccc2c(c1)CCC2
CCC(C)c1ccccc1O (stereo not given)
O=P(O)(O)CCC(F)(F)C(F)(F)C(F)(F)C(F)(F)C(F)(F)C(F)(F)C(F)(F)C(F)(F)F
CCCCCCCCCCCC(=O)O
O=CC(F)(F)C(F)(F)C(F)(F)C(F)F
CCCCN(C)C
Brc1ccc(Oc2ccc(Br)cc2Br)cc1
CC(=O)CC(C)C
Cc1cc(Cc2cc(C)cc(C(C)(C)C)c2O)c(O)c(C(C)(C)C)c1
CCCCCCC(C)(C)C(=O)O
CCCCCCCCCCCC[N+](C)(C)Cc1ccccc1
FC(F)(F)C1(F)C(F)(F)C(F)(F)C(F)(F)C1(F)F
O=C1NS(=O)(=O)c2ccccc21
COCN(COC)c1nc(N(COC)COC)nc(N(COC)COC)n1
FC(F)(F)C1(F)C(F)(F)C(F)(F)C(F)(F)C(F)(C(F)(F)F)C1(F)F (stereo not given)
CN(C)CCOC(c1ccccc1)c1ccccc1
CCO[Si](CCC1CCC2OC2C1)(OCC)OCC (stereo not given)
OCC(F)(F)C(F)(F)C(F)(F)C(F)(F)C(F)(F)C(F)(F)C(F)(F)C(F)(F)C(F)(F)C(F)(F)C(F)(F)F
CCc1ccccc1O
FC(OC(F)(F)C(F)(F)C(F)(F)F)C(F)(F)F (stereo not given)
Nc1cc(Cl)c(-c2cc(Cl)c(N)cc2Cl)cc1Cl
CCOC=O
CCCCCCCCCCCCOC(=O)c1cc(O)c(O)c(O)c1
O=C(O)CN(CCCN(CC(=O)O)CC(=O)O)CC(=O)O
C[C@]12CC[C@@H]3c4ccc(O)cc4CC[C@H]3[C@@H]1CC[C@@H]2OC(=O)CCC1CCCC1
C=COC(=O)C(C)(C)CCCCCC
CC1=NN(c2ccccc2)C(=O)C1
C/C=C/C(=O)C1=C(C)CCCC1(C)C

AC50, active:
O=C(CC(=O)C(F)(F)C(F)(F)C(F)(F)F)c1cccs1 15.6 µM
Clc1ccc(Nc2nnc(Cc3ccncc3)c3ccccc23)cc1 15.8 µM
CCOC(=O)c1nc(C(Cl)(Cl)Cl)n(-c2ccc(Cl)cc2Cl)n1 167 µM
